# About 620 (0.17%) of roughly 370,000 compounds were called active. The entries come from a sample that favours actives as a whole. A number with no mark means an inactive call.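 The calls were made as follows: active = inhibition above the mean inhibition of all tested compounds plus 3 SD, set per campaign (cut at about 52% in these data); inactive = the rest.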
# Target: Nuclear receptor coactivator 2 (Homo sapiens) (UniProt Q15596)
# Assay: decrease of SRC2 fusion reporter luminescence – cell-based, SRC2 inhibitor project, primary screen (AID 651957);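 also: 0% = DMSO treated cells and 100% = cells given Gossypol at 36 µM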
# Details: HEK293 GAL4-SRC2 luciferase reporter, at 9 µM, active compounds read high
# Chain of Nuclear receptor coactivator 2 (Homo sapiens) (Q15596 whole entry, looked up, the tested form may be a part): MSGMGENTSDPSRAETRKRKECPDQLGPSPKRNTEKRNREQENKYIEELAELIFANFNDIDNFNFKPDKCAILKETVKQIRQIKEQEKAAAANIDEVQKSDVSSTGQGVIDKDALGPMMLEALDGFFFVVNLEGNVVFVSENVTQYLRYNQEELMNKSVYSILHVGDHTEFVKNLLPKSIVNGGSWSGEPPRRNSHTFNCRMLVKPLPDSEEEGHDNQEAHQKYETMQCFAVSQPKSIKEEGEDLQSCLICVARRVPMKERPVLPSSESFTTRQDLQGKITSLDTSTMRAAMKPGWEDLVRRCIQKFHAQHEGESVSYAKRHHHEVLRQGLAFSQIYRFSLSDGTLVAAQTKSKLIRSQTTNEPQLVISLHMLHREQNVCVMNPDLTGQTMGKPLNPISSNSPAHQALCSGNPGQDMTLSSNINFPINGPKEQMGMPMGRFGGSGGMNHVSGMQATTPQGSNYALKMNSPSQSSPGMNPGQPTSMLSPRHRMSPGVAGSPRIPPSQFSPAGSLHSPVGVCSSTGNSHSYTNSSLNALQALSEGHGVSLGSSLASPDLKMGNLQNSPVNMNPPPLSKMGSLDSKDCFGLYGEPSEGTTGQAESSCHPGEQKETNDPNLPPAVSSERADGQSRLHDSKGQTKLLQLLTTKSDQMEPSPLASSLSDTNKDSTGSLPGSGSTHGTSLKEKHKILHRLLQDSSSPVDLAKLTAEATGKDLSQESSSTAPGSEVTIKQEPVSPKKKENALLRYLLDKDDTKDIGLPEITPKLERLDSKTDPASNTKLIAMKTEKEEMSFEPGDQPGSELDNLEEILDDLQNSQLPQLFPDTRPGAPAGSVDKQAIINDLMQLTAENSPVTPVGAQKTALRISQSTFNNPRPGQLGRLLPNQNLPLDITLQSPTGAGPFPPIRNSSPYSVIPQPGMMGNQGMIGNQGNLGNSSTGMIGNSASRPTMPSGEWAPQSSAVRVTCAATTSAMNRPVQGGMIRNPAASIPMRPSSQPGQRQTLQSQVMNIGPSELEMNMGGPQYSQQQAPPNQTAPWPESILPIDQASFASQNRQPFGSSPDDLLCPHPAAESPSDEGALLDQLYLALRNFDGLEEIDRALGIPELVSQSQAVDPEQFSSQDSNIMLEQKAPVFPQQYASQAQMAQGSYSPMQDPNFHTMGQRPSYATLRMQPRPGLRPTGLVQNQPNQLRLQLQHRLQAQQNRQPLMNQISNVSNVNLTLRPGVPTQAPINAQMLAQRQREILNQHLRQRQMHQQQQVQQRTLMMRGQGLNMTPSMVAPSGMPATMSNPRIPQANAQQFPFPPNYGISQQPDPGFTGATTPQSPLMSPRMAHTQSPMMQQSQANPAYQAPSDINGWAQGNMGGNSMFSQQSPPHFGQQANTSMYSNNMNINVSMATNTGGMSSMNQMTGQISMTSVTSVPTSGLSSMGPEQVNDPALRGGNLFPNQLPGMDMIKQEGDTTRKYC
row,Compound,inhibition
1,CC1CCC(N2CC(=O)N(Cc3ccc4c(c3)OCO4)C(c3ccc(F)cc3)C2=O)CC1 (stereo not given),3.66%
2,CCOC(=O)C1=C(C)NC2=C(C(=O)CC(C)(C)C2)C1c1ccc2c(c1)OCO2 (stereo not given),11.6%
3,Cc1ccc(CSc2nnc(SCC(=O)NN=Cc3cc(Br)ccc3F)s2)cc1,15%
4,O=C(OC12CCCN(C1)/C(=C/c1ccccc1)C2)c1ccco1 (stereo not given),9.76%
5,Cc1cccc(NC(=O)c2nc(S(=O)(=O)Cc3ccccc3)ncc2Cl)c1,64.1% (active)
6,Cc1sc2nc(SCC(=O)c3ccc(O)c(O)c3)n(Cc3ccco3)c(=O)c2c1C,8.73%
7,CCOC(=O)c1ccccc1NS(=O)(=O)c1c(C)nc2sccn2c1=O,-4.6%
8,CC(C)CC1NC(=O)c2cc(Cl)ccc2-n2c1nc1ccccc1c2=O (stereo not given),5.29%
9,Cc1ccc2nc(-c3ccc(Br)cc3)cn2c1,60.3% (active)
10,O=C(Nc1ccccc1)N1CCN(Cc2nc3ccccc3c(=O)[nH]2)CC1,-10.6%
11,N#C/C(=C/c1ccc(Cl)cc1)NC(=O)c1ccccc1,-29%
12,COc1ccc(S(=O)(=O)NCC(=O)NCc2cc(=O)n(C)c(=O)n2C)cc1F,-9.55%
13,CN1CCCCC(NC(=O)C(C)(C)C)C1=O (stereo not given),-8.4%
14,Cn1c(Nc2ccccc2)cc(=O)n(C)c1=O,-0.54%
15,COc1c(C=O)c(CCN(C)C(=O)c2ccc(F)cc2)cc2c1OCO2,0.41%
16,Cc1ccccc1CN1CCCCC(NC(=O)c2cccc(C#N)c2)C1=O (stereo not given),-18.3%
17,CC1CCC2(CC1)NC(=O)N(CC(=O)NCc1ccco1)C2=O (stereo not given),-29.4%
18,O=S1(=O)c2c(NCc3ccco3)cccc2Oc2ccccc2CN1Cc1cn(Cc2cccc(C(F)(F)F)c2)nn1,4.32%
19,COC[C@@H]1CCCN1c1ccc2c(c1)O[C@H](C)CCN(C1CC1)S2(=O)=O,14.3%
20,COc1cc(SC)ccc1C(=O)Nc1nc(C)cs1,73.4% (active)
21,CC1(C)CC2CC(C)(CN2c2ncnc3ccc(Br)cc23)C1 (stereo not given),17.4%
22,O=C(CCS(=O)(=O)c1ccccc1)Nc1ccc(Cl)c(Cl)c1,-2.79%

row,Compound,inhibition
1,COc1cccc(CC(=O)N2CCN(C(=O)C(=O)c3cccc(C(F)(F)F)c3)CC2)c1,7.57%
2,COc1ccc(CCOC2OC(CO)C(OC(=O)/C=C/c3ccc(O)c(OC)c3)C(O[C@H]3O[C@@H](C)[C@H](O)[C@@H](O)[C@H]3O)C2O)cc1O (stereo not given in full),-2.46%
3,CN(c1ccc2nc3ccccc3c(=O)n2n1)C1CCCCC1,72.1% (active)
4,O=C(NC1CCCCN(Cc2cccc(C(F)(F)F)c2)C1=O)c1ccccc1I (stereo not given),18.9%
5,Cc1ccc(CS(=O)(=O)CCC(=O)NC2CC2)cc1,-50%
6,CCCCCCCCN1C(=O)[C@@H](CC(=O)NCCCC)C[C@@]2(C(=O)OC)C1=C[C@H](C(C)(C)C)O[C@@H]2C,-9.63%
7,CN(CCC(=O)Nc1cc(S(=O)(=O)N(C)C)ccc1Cl)CC(=O)Nc1ccc(F)cc1,-17.9%
8,Cc1noc(C)c1S(=O)(=O)N(C)C[C@H]1OCCCC[C@@H](C)Oc2ccc(NC(=O)CCCN(C)C)cc2C(=O)N([C@H](C)CO)C[C@@H]1C,-6.35%
9,CCC(c1ccc(NC(=O)OC(C)(C)C)cc1)c1cc(OC)cc(OC)c1 (stereo not given),11.3%
10,C=CCN=C1NC(c2cccc(C(F)(F)F)c2)C(C(=O)OC)=C(C)N1C (stereo not given),-11.9%
11,OCC[C@H]1C[C@H](O)[C@@H](O)[C@]2(CCc3ccccc3O2)O1,3.27%
12,CC(=O)Nc1ccc(NC(=O)COC(=O)C2CCC(C(C)(C)C)CC2)cc1 (stereo not given),-24.4%
13,COCCC(=O)Nc1ccc2c(c1)CN(C(=O)CCOC)CC2,9.25%
14,O=C(OC12CC3CC(CC(C3)C1)C2)c1ccc(NCc2cc(O)ccc2O)cc1,84.2% (active)
15,CC(C)(C)c1ccc(Oc2ccc(N)cc2)cc1,92% (active)
16,CC(=O)OC12CCCN(C1)/C(=C/c1ccncc1)C2 (stereo not given),12.7%
17,C[C@@H]1COc2cccc(N3CCCC3)c2S(=O)(=O)N1C,-9.18%
18,CCOC(=O)CN(C(=O)COc1nc(C)cc(C)c1C#N)c1ccc(Cl)cc1,-18%
19,CC(C)CC(CCc1ccccc1)OS(N)(=O)=O (stereo not given),-15.3%
20,COc1cc(/C=C/C(=O)OCC(=O)Nc2cccc(Oc3ccccc3)c2)ccc1O,11.1%
21,CCOc1ccc(NC(=O)COC(=O)C2CCC(=O)N2)c([N+](=O)[O-])c1 (stereo not given),-12.2%
22,O=C1CC[C@@H](COc2ccc3[nH]cc(-c4ccccc4)c3c2-c2ccccc2)N1,4.07%

row,Compound,inhibition
1,Cc1ccccc1NC(=O)Cn1nnc(-c2ccccc2F)n1,11.4%
2,CCCOc1ccc(F)cc1-c1cc(C(=O)Nc2ccc(F)cc2)[nH]n1,0.04%
3,Cc1[nH]n(C(N)=S)c(=O)c1N=Nc1ccc(Cl)cc1Cl,-13.3%
4,CS(=O)(=O)N1CCN=C1SCc1ccc(F)cc1,-10.1%
5,O=C(NC1Cc2ccccc2C1)c1cc(COc2cccc(C(F)(F)F)c2)on1,11.1%
6,O=C(COC(=O)c1cnccn1)Nc1cccc2ccccc12,-4.93%
7,COCCCNC(=O)C[C@H]1C[C@@]2(C(=O)OC)C(=C[C@H](C(C)(C)C)O[C@@H]2C)N(Cc2ccc(Cl)cc2Cl)C1=O,16.8%
8,O=C(NCc1ccccn1)[C@@H]1CCCN1C(=O)[C@@H]1CCCN1C(=O)c1ccccc1,-0.2%
9,O=C(O)C1C2C=CC(C2)C1C(=O)N1CCN(CCO)CC1 (stereo not given),-0.51%
10,COc1ccc(C(C#N)=C2C=CC(=NO)c3ccccc32)cc1,23.7%
11,CN(C)[C@H]1CCN(c2cccc3c2S(=O)(=O)N2CC[C@H](C2)O3)C1,-9.6%
12,CCC(CO)Nc1cccc2c1S(=O)(=O)N(Cc1cn(Cc3ccccc3C(F)(F)F)nn1)Cc1ccccc1O2 (stereo not given),-19.2%
13,Cc1ccc(S(=O)(=O)N(C)CC(=O)N2CCc3ccccc32)cc1,-6.78%
14,Cc1cccc(Nc2nc3c(S(=O)(=O)c4ccccc4)nnn3c3ccccc23)c1C,6.13%
15,Cc1ccc(C(=O)N(Cc2ccccn2)CC2CCCO2)cc1 (stereo not given),-16.2%
16,Cc1noc(C)c1NC(=O)Nc1ccc2c(c1)C(=O)N([C@H](C)CO)C[C@H](C)[C@H](CN(C)Cc1ccncc1)OCCCC[C@@H](C)O2,5.48%
17,Cc1ccc2oc(=O)c3cnn(CC(=O)N(Cc4ccco4)C4CCCCC4)c3c2c1,-25.6%
18,Cc1csc(NC(=O)CN2CCCCCC2)n1,-13.9%
19,COC(=O)[C@@H]1C[C@@]2(O)[C@@H](O)[C@@H](O)[C@@H](O)C[C@H]2N1Cc1ccc(C)s1,-14.3%
20,NS(=O)(=O)c1ccc(CCNC(=O)CN2C(=O)c3ccccc3S2(=O)=O)cc1,1.66%
21,COc1ccc(NC(=O)CCCN2C(=O)C(c3ccccc3)Oc3cccnc32)cc1 (stereo not given),2.65%
22,C=CCOc1ccc(C(=O)Nc2ccccc2C(=O)N2CCCC2)cc1,-24.2%

row,Compound,inhibition
1,O=S1(=O)c2c(cccc2N2CC[C@H](O)C2)O[C@@H]2CCN1C2,-22.3%
2,O=C(c1ccco1)N(Cc1nc2ccccc2c(=O)[nH]1)C1CCCC1,2.27%
3,Nc1[nH]c(/C=C2/CCCCC2n2[nH]c(=O)n(-c3ccccc3)c2=O)c(Cc2ccccc2)[n+]1Cc1ccccc1 (stereo not given),12.9%
4,CCCC(=O)N1CCC1(C)C(=O)NCc1ccc(SC)cc1 (stereo not given),-38.9%
5,Nn1c(SCC(=O)Nc2ccc(S(N)(=O)=O)cc2)nnc1-c1n[nH]c2c1CCC2,10.6%
6,C[C@@H]1ON(C)[C@H]2C[C@H]3c4[nH]c5cccc(-c6ccc7c(c6)OCO7)c5c4CCN3C[C@@H]12,-21%
7,COc1ccc(/C=C/C(=O)NC(=S)N2CCCC(C(N)=O)C2)cc1 (stereo not given),-8.4%
8,O=C(COC(=O)c1cnccn1)Nc1ccc(Cl)cc1C(F)(F)F,-47.6%
9,COC(=O)[C@]12C[C@H](CC(=O)NCc3ccccc3)C(=O)N(CCC3=CCCCC3)C1=C[C@H](C(C)(C)C)O[C@@H]2C,28.1%
10,c1csc(-c2nnc(SCc3nc4ccccc4[nH]3)o2)c1,4.24%
11,Cc1nnnn1/C(=C\c1ccccc1)C(=O)OCC(=O)N1CC2(C)CC1CC(C)(C)C2 (stereo not given),32.3%
12,CCCCn1c(N)c(N(CC)C(=O)c2ccc(N(C)S(=O)(=O)c3ccc(C)cc3)cc2)c(=O)[nH]c1=O,-16.6%
13,O=C1N=C2SCCN2/C1=C\c1c(Cl)cccc1Cl,4.12%
14,CC(=O)C1=C(C)N(Cc2ccccc2)C(=S)NC1c1cccc(Br)c1 (stereo not given),-0.56%
15,Cc1ccc(-n2c(SCC(=O)Nc3ccc(S(=O)(=O)Nc4nccs4)cc3)nnc2-c2ccccn2)cc1,9.13%
16,O=C(C1CCN(S(=O)(=O)c2ccccc2)CC1)N1CCN(C2CCCCC2)CC1,14.3%
17,CCCCOCCCNC(=O)C[C@H]1C[C@@]2(C(=O)OC)C(=C[C@H](C(C)(C)C)O[C@@H]2C)N(CCc2ccc(OC)c(OC)c2)C1=O,1.08%
18,CCCC[C@H]1C2CC(OC(=O)NCc3ccccc3)C(C2)[C@H]2CCCCN21 (stereo not given in full),-8.24%
19,CN(C)S(=O)(=O)c1ccc(NC(=O)COC(=O)Cn2[nH]c(=O)c3ccccc3c2=O)cc1,10.7%
